# Experimental data as given in the supplement of paper PMC8253809.
# Values joined by “and” are separate entries in the source; they are usually repeats but may differ in a detail not shown here. Equal values may be shown once.
# How the values were obtained:
# Experiment in all cases: growth inhibition (% activity, log2 RLU normalised to DMSO / staurosporine); higher = more growth inhibition
# Conditions in all cases: 33 µM
# [1] = test system: DIPGX29 (H3.3 K27M diffuse intrinsic pontine glioma line)
# Method in brief: (§1)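 For each approved drug, the growth-inhibition value is the replicate median of per-plate normalised CellTiter-Glo data. Luminescence was log2-transformed and expressed as % activity between solvent and positive control wells. Drugs were applied in triplicate at a single final concentration of about 33 μM for 7 days at 37 °C, 5% CO2 to pHGG cell lines and H9-derived neural stem cells.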
# [2] = test system: DIPGX37 (H3.3 K27M diffuse intrinsic pontine glioma line)
# Method in brief: as §1
# [3] = test system: DIPGX7 (H3.3 K27M diffuse intrinsic pontine glioma line)
# Method in brief: as §1
# [4] = test system: DIPGX9 (diffuse intrinsic pontine glioma line)
# Method in brief: as §1
# [5] = test system: HGGX39 (paediatric high-grade glioma line)
# Method in brief: as §1
# [6] = test system: HGGX6 (H3.3 G34R paediatric high-grade glioma line)
# Method in brief: as §1
# [7] = test system: HNSC
# Method in brief: as §1
# [8] = test system: SUDIPGIV (diffuse intrinsic pontine glioma line)
# Method in brief: as §1
# [9] = test system: SUDIPGVI (diffuse intrinsic pontine glioma line)
# Method in brief: as §1
# [10] = test system: SUDIPGXIII (diffuse intrinsic pontine glioma line)
# Method in brief: as §1
Compound,growth inhibition [1],growth inhibition [2],growth inhibition [3],growth inhibition [4],growth inhibition [5],growth inhibition [6],growth inhibition [7],growth inhibition [8],growth inhibition [9],growth inhibition [10]
CCCCN(CCCC)CCCOC(=O)c1ccc(N)cc1,2.46%,2.29%,5.01%,2.44%,6.95%,5.63%,8.9%,1.64%,3.72%,-1.97%
C[C@@H](c1ncncc1F)[C@](O)(Cn1cncn1)c1ccc(F)cc1F,0.619%,-0.0255%,0.392%,0.104%,0.756%,-0.00667%,1.22%,-1.27%,-1.71%,-0.404%
O=c1c(-c2ccc(O)cc2)coc2cc(O)cc(O)c12,0.891%,2.29%,2.16%,4.34%,4.09%,2.54%,3.99%,-1.2%,0.172%,-2.36%
CCC1=C(C)CN(C(=O)NCCc2ccc(S(=O)(=O)NC(=O)N[C@H]3CC[C@H](C)CC3)cc2)C1=O,1.44%,2.15%,-0.131%,1.61%,-0.27%,0.0487%,4.42%,-0.00514%,1.62%,0.817%
CO[C@H]1C[C@@H]2CC[C@@H](C)[C@@](O)(O2)C(=O)C(=O)N2CCCC[C@H]2C(=O)O[C@H]([C@H](C)C[C@@H]2CC[C@@H](OCCO)[C@H](OC)C2)CC(=O)[C@H](C)/C=C(\C)[C@@H](O)[C@@H](OC)C(=O)[C@H](C)C[C@H](C)/C=C/C=C/C=C/1C,4.26%,2.47%,3.53%,14%,8.9%,7.45%,7.71%,1.16%,10.5%,1.36%
O=C(O)CSCC(=O)NC1CCSC1=O (stereo not given),0.54%,-0.388%,-0.264%,-0.495%,0.576%,-1.19%,-1.48%,0.118%,1.47%,-6.51%
C[C@H](Cn1cnc2c(N)ncnc21)OCP(=O)(O)O,-1.46%,-3.07%,-1.11%,-0.823%,-1.24%,-0.0212%,-0.925%,-2.6%,-0.383%,0.192%
CCOC(=O)[C@H](CCc1ccccc1)N[C@@H](C)C(=O)N1Cc2ccccc2C[C@H]1C(=O)O,1.41%,1.99%,3.28%,3.18%,5.5%,3.4%,5.54%,3.99%,0.712%,0.247%
CCCNC(C)C(=O)Nc1c(C)csc1C(=O)OC (stereo not given),0.453%,0.894%,1.5%,-0.444%,3.43%,1.44%,5.64%,0.331%,2.98%,-0.525%
Cc1oncc1C(=O)Nc1ccc(C(F)(F)F)cc1,12%,9.13%,10.1%,22.6%,24.2%,9.78%,55.7%,28.2%,1.33%,2.78%
Oc1ccc(OC2CCCCO2)cc1 (stereo not given),-0.0269%,0.922%,1.6%,1.43%,2.89%,2.46%,-1.26%,0.845%,0.118%,0.895%
CN/C(=N\CCSCc1nc[nH]c1C)NC#N,0.842%,1.91%,1.01%,0.766%,1.68%,1.98%,0.707%,-0.184%,2.38%,0.0177%
Nc1ccc(S(=O)(=O)Nc2ccccn2)cc1,0.131%,-0.785%,-0.925%,-0.171%,0.333%,0.609%,0.764%,-1.02%,1.15%,-1.65%
COc1cc(NS(=O)(=O)c2ccc(N)cc2)nc(OC)n1,1.59%,1.08%,2.92%,1.55%,1.71%,2.67%,1.56%,0.337%,2.95%,-1.53%
CCC(=O)O[C@]1(C(=O)CCl)[C@@H](C)C[C@H]2[C@@H]3CCC4=CC(=O)C=C[C@]4(C)[C@@]3(F)[C@@H](O)C[C@@]21C,2.76%,3.09%,1.96%,5.92%,8.62%,1.59%,10.2%,6.72%,2.14%,2.24%
CSc1nc2cc(Cl)c(Oc3cccc(Cl)c3Cl)cc2[nH]1,1.22%,-0.121%,-0.253%,0.647%,4.81%,3.1%,-0.0294%,2.29%,1.54%,2.86%
N=C(N)N/N=C/c1c(Cl)cccc1Cl,1.41%,1.84%,1.08%,1.59%,4.69%,2.81%,1.67%,7.04%,3.21%,1.52%
CCn1nc(C(=O)O)c(=O)c2cc3c(cc21)OCO3,0.16%,0.624%,-0.169%,-0.854%,0.711%,1.66%,0.841%,-0.519%,-0.803%,0.089%
NCC[C@H](O)C(=O)N[C@@H]1C[C@H](N)[C@@H](O[C@H]2O[C@H](CN)[C@@H](O)[C@H](O)[C@H]2O)[C@H](O)[C@H]1O[C@H]1O[C@H](CO)[C@@H](O)[C@H](N)[C@H]1O,-1.74% and 1.77%,-1.47% and 4.24%,-2.3% and 3.01%,-2.19% and 1.75%,-0.158% and 4.96%,-2.78% and 2.92%,-1.9% and 2.1%,-1.35% and 2.18%,-1.89% and 2.2%,-0.125% and 0.203%
Cc1onc(-c2ccccc2Cl)c1C(=O)N[C@@H]1C(=O)N2[C@@H]1SC(C)(C)[C@@H]2C(=O)O,-0.728%,-0.729%,-0.308%,-1.05%,-0.725%,1.07%,-1.87%,-0.916%,-0.387%,-9.34%
CC1(C)O[C@@H]2C[C@H]3[C@@H]4CCC5=CC(=O)C=C[C@]5(C)[C@H]4[C@@H](O)C[C@]3(C)[C@]2(C(=O)CO)O1,0.656%,2.84%,-0.564%,3%,2.23%,1.78%,-4.33%,0.0175%,-0.194%,2.31%
